Source: PubChem (The Scripps Research Institute Molecular Screening Center)
FBW7 act: FBW7 E3 ligase activators, primary screen, biochemical, AlphaScreen, human; F-box/WD repeat-containing protein 7 (Homo sapiens), Q969H0; AlphaScreen FBW7–phospho-cyclin E peptide binding, activator screen; normalized activity (activation), % at 26.1 µM; 650,000 compounds, 0.13% hits; in the data active means normalized activity above about 1.9%;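 further: purified mutant Fbw7 with reduced substrate affinity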
TEAD-YAP inh: TEAD-YAP interaction inhibition, primary screen, TEAD-YAP interaction inhibitor project, luminescence, HEK-TIYL cells; TEAD-Gal4/YAP UAS-luciferase luminescence; 640,000 compounds, 1.4% hits; inhibition, % at 9.12 µM; AID 1259422, 2018; in the data active means inhibition above about 32%;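 further: 0% = median of test compound wells and 100% = reference inhibitor wells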
MITF primary: MITF inhibitors, primary screen, biochemical, AlphaScreen, human | AID 1259374, 2018 | Microphthalmia-associated transcription factor (Homo sapiens), O75030 | AlphaScreen MITF homodimerization, bead proximity signal | 650,000 compounds, 0.91% hits | inhibition, % at 2.6 µM; in the data active means inhibition above about 50%;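 further: 0% = vehicle wells with protein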
Target sequence (O75030 whole entry, looked up): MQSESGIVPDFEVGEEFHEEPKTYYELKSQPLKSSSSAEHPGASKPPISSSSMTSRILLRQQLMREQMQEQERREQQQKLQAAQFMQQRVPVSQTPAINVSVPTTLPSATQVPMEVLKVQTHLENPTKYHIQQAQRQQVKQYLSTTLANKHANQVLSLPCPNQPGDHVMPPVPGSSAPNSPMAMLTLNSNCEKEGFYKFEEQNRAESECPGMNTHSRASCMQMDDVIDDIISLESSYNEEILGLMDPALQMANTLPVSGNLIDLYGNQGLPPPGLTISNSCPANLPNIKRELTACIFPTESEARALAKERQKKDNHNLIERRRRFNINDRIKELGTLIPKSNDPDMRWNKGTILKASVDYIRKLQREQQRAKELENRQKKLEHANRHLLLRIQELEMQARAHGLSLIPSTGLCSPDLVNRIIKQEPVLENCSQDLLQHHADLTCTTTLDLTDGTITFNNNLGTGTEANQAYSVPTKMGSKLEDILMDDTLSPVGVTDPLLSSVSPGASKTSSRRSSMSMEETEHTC
GPR151 ag: activators of human GPR151, primary screen, cell-based, PathHunter beta-arrestin, luminescence | 650,000 compounds, 1% hits | activation, % at 11.2 µM | G-protein coupled receptor 151 (Homo sapiens), Q8TDV0 | PathHunter beta-arrestin GPR151 cells | AID 1508602, 2020; in the data active means activation above about 4.9%;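 further: 0% = median of compound wells and 100% = cells with positive control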
Active calls of the source: *; ! = a repeat was not active. In the library only some 3.5% were active in any assay of this set; here they are far more common.

For CC1=NN(c2ccccc2)C(=O)C1N=Nc1cccc(O)c1 (configuration not stated) the results were FBW7 act -1, TEAD-YAP inh 49*, MITF primary 26 and GPR151 ag -1.
Screening C/C(=C\c1ccco1)CN1CCc2nnc(CNC(=O)CCc3cccnc3)n2CC1 returned FBW7 act 0, TEAD-YAP inh -1, MITF primary 18 and GPR151 ag -2.
For COc1cc(OC)cc(C(=O)Nc2ccc(S(=O)(=O)Nc3nccc(C)n3)cc2)c1 the results were FBW7 act 2.0*, TEAD-YAP inh -13, MITF primary 14 and GPR151 ag 1.
`COc1ccc(NS(=O)(=O)c2ccc(NC(=O)c3cccc([N+](=O)[O-])c3)cc2)cc1` gave FBW7 act 0, TEAD-YAP inh 33*, MITF primary 3 and GPR151 ag 0.
Screening CC/C(C)=N\NC(=O)c1cc(-c2ccccc2)nc2ccccc12 returned FBW7 act 0, TEAD-YAP inh -13, MITF primary -10 and GPR151 ag 2.
Screening COCCn1c(C)cc(/C=C2/C(=O)NC(=S)N(Cc3ccco3)C2=O)c1C returned FBW7 act -1, TEAD-YAP inh -1, MITF primary 65* and GPR151 ag 1.
O=C(Nc1ccccc1)N1CCN(c2cccc(Cl)c2)CC1 was read as FBW7 act 1, TEAD-YAP inh -7, MITF primary 13 and GPR151 ag 0.
`CCc1nc2sc(C(=O)c3ccc4c(c3)OCO4)c(N)c2cc1C` gave FBW7 act 1, TEAD-YAP inh 40*, MITF primary -5 and GPR151 ag 0.
Screening CCOC(=O)N1CCN(C(=O)CCCN2C(=O)c3cccc4cccc(c34)C2=O)CC1 returned FBW7 act 1, TEAD-YAP inh 13, MITF primary -5 and GPR151 ag 0.
For OCCC1CCCCN1c1ccnc2c(-c3cccc(C(F)(F)F)c3)cnn12 (configuration not stated) the results were FBW7 act 0, TEAD-YAP inh 55*, MITF primary -7 and GPR151 ag -2.
`CNS(=O)(=O)c1ccc(OC)c(C)c1` gave FBW7 act 0, TEAD-YAP inh 2, MITF primary 9 and GPR151 ag 0.
Screening C/C(=N\NC(=O)CCC(=O)Nc1ccc(Cl)cc1C)c1ccc(Br)cc1 returned FBW7 act 1, TEAD-YAP inh -3, MITF primary -1 and GPR151 ag -1.
For O=C(O)CCCCCNC(=O)c1cccc(I)c1 the results were FBW7 act 0, TEAD-YAP inh -5, MITF primary -14 and GPR151 ag -3.
Cc1ccc(Cl)cc1NC(=O)Cn1c2ccccc2c(=O)c2ccc(Cl)cc21 was read as FBW7 act 0, TEAD-YAP inh -11, MITF primary -9 and GPR151 ag -1.
For COc1cc(-c2nc3sc(C)c(C)c3c(=O)o2)cc(OC)c1OC the results were FBW7 act 2.3*, TEAD-YAP inh -4, MITF primary -3 and GPR151 ag 0.
CC(=O)Nc1cccc(NC(=O)c2cc3ccccc3oc2=O)c1 was read as FBW7 act 0, TEAD-YAP inh 46*, MITF primary -9 and GPR151 ag -2.
`CCOc1ccccc1OCC(=O)N/N=C/c1ccccc1O` gave FBW7 act -2, TEAD-YAP inh 59*, MITF primary -6 and GPR151 ag 0.
Screening N[C@@H](Cc1ccc(O)c(O)c1)C(=O)O returned FBW7 act 0, TEAD-YAP inh 2, MITF primary 79*! and GPR151 ag -2.
Screening CC(C)n1cnc2c(Nc3ccccc3)nc(-c3ccc(C(=O)NC4CC4)cc3)nc21 returned FBW7 act 0, TEAD-YAP inh 32*, MITF primary -20 and GPR151 ag -1.
`Cc1ccc(C(=O)Nc2ccc(Cc3ccncc3)cc2)cc1` gave FBW7 act 0, TEAD-YAP inh 10, MITF primary -7 and GPR151 ag -1.
For COc1ccccc1C(=O)Oc1ccc(C)cc1-n1nc2ccccc2n1 the results were FBW7 act 0, TEAD-YAP inh -51, MITF primary 16 and GPR151 ag -9.
For CCCCCCOc1ccc(C(=O)Nc2nc3ccccc3s2)cc1 the results were FBW7 act 0, TEAD-YAP inh 7, MITF primary 9 and GPR151 ag 0.
`Cc1ccc(N/C=C/C(=O)c2cccs2)cc1` gave FBW7 act 0, TEAD-YAP inh 81*, MITF primary 37 and GPR151 ag 1.
Cc1oc(-c2ccc(Cl)cc2)nc1CN1CCCC(C(=O)NCCN2CCCC2)C1 (configuration not stated) was read as FBW7 act 0, TEAD-YAP inh -8, MITF primary 6 and GPR151 ag 1.
CCOc1ccc(NC(=O)CSc2nc3c(c(=O)n2CC)SC(C)C3)cc1 (configuration not stated) was read as FBW7 act 0, TEAD-YAP inh 2, MITF primary 3 and GPR151 ag -1.
Screening O=C(COc1ccc(Br)cc1)Nc1ccc2oc(=O)ccc2c1 returned FBW7 act 0, TEAD-YAP inh 6, MITF primary 4 and GPR151 ag 1.
CCN(CC)c1cc(-c2ccccn2)nc(-c2ccccn2)n1 was read as FBW7 act -1, TEAD-YAP inh 86*, MITF primary 113* and GPR151 ag 1.
For COc1ccc(C2C(C#N)=C(N)N(c3ccc(Cl)cc3)C3=C2C(=O)CCC3)cc1 (configuration not stated) the results were FBW7 act 0, TEAD-YAP inh -2, MITF primary 8 and GPR151 ag 1.
C=CCNc1cc(-c2ccccc2)nc(-c2ccccn2)n1 was read as FBW7 act -1, TEAD-YAP inh 88*, MITF primary 13 and GPR151 ag 0.
Screening CCOC(=O)c1[nH]c(C)c(C(=O)N2CC(C)CC(C)C2)c1C (configuration not stated) returned FBW7 act 0, TEAD-YAP inh 44*, MITF primary -2 and GPR151 ag -1.
`Cc1ccc(NC(=O)c2cnn3ccccc23)cc1C` gave FBW7 act 0, TEAD-YAP inh 66*, MITF primary -5 and GPR151 ag -3.
For COc1ccc(-c2cc(NCCCN3CCCC3=O)ncn2)cc1 the results were FBW7 act 0, TEAD-YAP inh -11, MITF primary -3 and GPR151 ag 0.
`Oc1c(C(Nc2nccs2)c2ccccc2)ccc2cccnc12` (configuration not stated) gave FBW7 act -1, TEAD-YAP inh 70*, MITF primary 24 and GPR151 ag 0.
For O=C(Nc1ccc2c(c1)N(C(=O)C1CCCO1)CC2)c1cc2ccccc2oc1=O (configuration not stated) the results were FBW7 act 0, TEAD-YAP inh 57*, MITF primary -5 and GPR151 ag -1.
`COc1ccccc1C1SCCN1S(=O)(=O)c1ccc([N+](=O)[O-])cc1` (configuration not stated) gave FBW7 act 4.4*, TEAD-YAP inh 6, MITF primary 2 and GPR151 ag 1.
For Cc1ccc(OCC(=O)Nc2ccc(F)c([N+](=O)[O-])c2)cc1C the results were FBW7 act 0, TEAD-YAP inh 13, MITF primary -8 and GPR151 ag 0.
